# Sampled rows, rich in hits. Any-hit rate of the full collection: about 0.71%.
# RECQ1 helicase – blocks DNA unwinding by human RECQ1 | AID 2549 | RECQ1 DNA unwinding, red fluorescence kinetic read | 240,000 compounds, 0.54% hits | Potency, µM (titrated, usually from 57.3 µM), hits mostly inhibitors; also: nearly all actives have a fitted effect of over 30% in size
# Target sequence (P46063 whole entry, looked up): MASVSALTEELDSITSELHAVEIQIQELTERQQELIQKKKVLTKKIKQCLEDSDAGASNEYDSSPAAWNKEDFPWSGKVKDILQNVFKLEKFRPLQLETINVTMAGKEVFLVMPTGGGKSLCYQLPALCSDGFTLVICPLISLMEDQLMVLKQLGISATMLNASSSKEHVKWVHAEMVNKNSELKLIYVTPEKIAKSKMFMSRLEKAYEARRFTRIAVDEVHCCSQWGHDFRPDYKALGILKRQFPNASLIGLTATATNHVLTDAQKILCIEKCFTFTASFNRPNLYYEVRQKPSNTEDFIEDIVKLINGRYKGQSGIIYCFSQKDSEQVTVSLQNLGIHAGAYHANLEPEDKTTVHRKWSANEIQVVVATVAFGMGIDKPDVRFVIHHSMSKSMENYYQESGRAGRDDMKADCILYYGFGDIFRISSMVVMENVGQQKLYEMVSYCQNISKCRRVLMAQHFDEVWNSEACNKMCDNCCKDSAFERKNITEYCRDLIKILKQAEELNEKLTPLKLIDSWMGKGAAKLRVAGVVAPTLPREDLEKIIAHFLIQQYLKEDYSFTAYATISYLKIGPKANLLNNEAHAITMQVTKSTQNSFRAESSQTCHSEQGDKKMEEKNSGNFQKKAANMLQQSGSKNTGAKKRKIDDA
#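 RECQ1T1 50 nM; forked duplex (20 bp + 30-nt ss tails) 200 nM, ATP 2 mM final; pH 8.0, 2 mM MgCl2, 2.5 ug/ml poly(dI-dC); 15 min compound preincubation; discontinuous kinetic read over 2 h at RT.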
# ERG Ets-DNA blk – blocks human ERG Ets domain binding to DNA; fluorescence polarization, His-ERG Ets domain / labelled DNA; AID 624246; P11308; 370,000 compounds, 0.028% hits; Potency, µM (series often up to 76.9 µM), hits mostly inhibitors; active = well fitted inhibition curve with a large enough effect in the polarisation, with a control signal flat; inconclusive = small, poorly fitted or top-dose-only effect, or effect the other way, or a change in a side signal; inactive = no such curve, though single readings can be large or run the other way; the % refers to the polarisation;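 also: polarization taken with two DNA probes labelled with fluorescein and Texas red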
#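 His-tagged ERG Ets domain (1 uM in the protein solution; 300mM KCl, 50mM Tris-HCl, 1mM EDTA, 1mM DTT, pH 7.5) received compound, then a probe mix of 5 nM fluorescein-DNA and 100nM Texas-615-DNA. Fluorescence polarization was read for both dyes.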
# BLM helicase inh – Bloom syndrome helicase (human) inhibition; 350,000 compounds, 0.2% hits; Potency, µM (series often up to 56.1 µM), usual class: inhibitors; recombinant BLM DNA unwinding, fluorescence dequenching; P54132; also: nearly all actives have a fitted effect of over 35% in size
# TR SRC2 fluor cs – Texas Red fluorescence interference in TRb-SRC2 counter-screen. TRb/SRC2 Texas Red total fluorescence interference. Potency, µM (titrated, usually from 106 µM). 280,000 compounds, 0.29% hits; active = well fitted curve in either direction with a large enough effect; inconclusive = small, poorly fitted or top-dose-only effect
#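 Flags fluorescent or light-absorbing compounds by total fluorescence, S + 2P, at 555 nm excitation and 632 nm emission. Mixture: 20 nM Texas Red SRC2 peptide, 0.6 uM human TRb LBD, 1 uM T3, 5% DMSO; compound exposure 5 h at ambient temperature.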
# TRb SRC2 PPI – TRbeta-SRC2 interaction inhibition; P10828; TRbeta-SRC2 peptide binding, fluorescence polarization; receptor liganded with 1 µM T3; Potency, µM (doses to about 106 µM), usual class: inhibitors; 280,000 compounds, 0.065% hits; AID 1469; also: nearly all actives have a fitted effect of over 50% in size
#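 TRb LBD 0.6 uM + Texas Red SRC2 peptide 20 nM, 1 uM T3, Tris buffer w/ 5% DMSO; compound pinned, 5 h RT; FP read ex 555/em 632; normalized to unbound and bound controls.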
# GoLoco inh red – blocks human Gai1 binding to RGS12 GoLoco peptide, red readout. P63096. Gai1:RGS12 GoLoco peptide FP, rhodamine, 10 min. Potency, µM (doses to about 61.6 µM), actives largely listed as inhibitors. 230,000 compounds, 0.44% hits; active = well fitted inhibition curve with a large enough effect, not every such curve was filed as active; inactive = no such curve, though single readings can be large or run the other way; also: nearly all actives have a fitted effect of over 30% in size
# Hits are given with their value; 0 = inactive; ? = inconclusive; - = no result shown; ! = not confirmed by another sample; [ ] = dose if it differs, or a comment. Unless noted, calls follow the shape of the dose curve; as a rule, active = well fitted curve in the direction sought with a large enough effect; inconclusive = small, poorly fitted or top-dose-only effect, or another doubt; inactive = no such curve, though single readings can be large; an effect the other way counts as inactive or inconclusive.
SMILES,RECQ1 helicase,ERG Ets-DNA blk,BLM helicase inh,TR SRC2 fluor cs,TRb SRC2 PPI,GoLoco inh red
C[C@@]12C[C@H](O)C3[C@H](CCC4=CC(=O)CC[C@]43C)[C@H]1CC[C@@H]2c1csc(N)n1 (some centres not stated),-,-,-,-,-,0[14.2 µM]
Cc1cc(O)c(C=O)c2c1C(=O)Oc1c(CO)c(O)c3c(c1O2)C(O)OC3=O (configuration not stated),4µM,0,0,11µM[quencher],?,11µM
COc1cc(OC)c(-c2cc(C(=O)NCc3ccc(F)cc3)c3c(-c4ccccc4)[nH]nc3n2)cc1OC,-,0,0,3.55µM[quencher],0,-
C=C(C)C(=O)OCCN(C)C,-,-,-,0,0,-
CC(C)C[C@@H](CN(C)N=O)N(C[C@H](Cc1ccccc1)N(CCc1ccccc1)N=O)N=O,4µM,0,0,0,0,0
COc1ccc(NC(=O)Cn2cnc3c(nc4n3CCCCC4)c2=O)cc1Cl,-,?,0,?,0,-
Cc1ccc(S(=O)(=O)N2CCCCC2)cc1NC(=O)Cc1cccs1,-,0,-,-,-,-
CC[n+]1c(/C=C/Nc2ccccc2)sc2ccccc21,0,0,0,45µM[fluorescent],?,0
CC(=O)c1ccc(Nc2c3ccccc3cc3occc23)cc1,0,-,0,0,0,-
Cc1ccc(NC(=O)CSc2nnc(-c3cccnc3)s2)cc1,0,0,0,0.32µM[quencher],?,0
CC(=O)c1ccc(NC(=O)c2ccc3nc(-c4ccco4)c(-c4ccco4)nc3c2)cc1,8.9µM,0,16µM,?,0,0
CCCCCCC(O)CCCCCCCCCCC(=O)OC (configuration not stated),-,-,-,0,0,-
Cc1ccc(C(=O)c2ccccc2)cc1,-,-,-,0,0,-
O=C(CSc1nnc(-c2cccnc2)s1)Nc1ccnc2ccccc12,0,0,0,0,0,0
COc1ccc(/C=C/c2nc3ccccc3n2C)cc1,0,0,0,0,0,0
CCCCNC(=O)c1ccc2nc(-c3ccco3)c(-c3ccco3)nc2c1,0,0,16µM,0,0,0
COc1ccc(C)cc1NC(=O)c1cc(S(=O)(=O)N2CCCCC2)c[nH]1,-,0,0,0,0,-
COc1cccc2c(SCC(=O)N/N=C/c3ccc(O)c(O)c3)cc(C)nc12,25µM,0,?,0,0,0
COc1cc(/C=C2/SC(=S)N(c3c(C)n(C)n(-c4ccccc4)c3=O)C2=O)ccc1O,22µM,0,0,0,?,0
O=C(NCCCCN1CCN(c2cccc(Cl)c2Cl)CC1)c1ccc2c(c1)Cc1ccccc1-2,0,-,0,0,0,-
O=C(COc1ccc(/C=C\[N+](=O)[O-])cc1)N1CCOCC1,32µM,0,0,0,0,0
CCc1ccc(C(=O)c2cn(CC(=O)Nc3ccc4c(c3)OCO4)c3ccc(OC)cc3c2=O)cc1,-,0,14µM,0,0,-
CCCN(CCC)CCCNC(=O)c1nn(C)c2c1CS(=O)(=O)c1ccccc1-2,-,0,0,50µM[quencher],0,-
O=C1C=CC(=O)C2=C1C1c3ccccc3C2c2ccccc21,0,-,0,0,0,17.8µM
CCCC/C=C\CCCCCCCCO,-,-,-,0,0,-
SMILES,RECQ1 helicase,ERG Ets-DNA blk,BLM helicase inh,TR SRC2 fluor cs,TRb SRC2 PPI,GoLoco inh red
CC1(C)[C@@H](CC(=O)O)CCC[C@@H]1CC(=O)O,-,-,-,-,-,0[14.2 µM]
COc1cc(/C=C(\C#N)C(=O)c2ccc(O)c(O)c2)cc(I)c1O,0.89µM,0,-,0,0,0
CCc1ccc(NS(=O)(=O)c2ccc(-c3cc(C)no3)cc2)cc1,-,0,0,0,0,-
CC(=O)OCC1OC(C#Cc2ccc(C)cc2C)C=CC1OC(C)=O (configuration not stated),0[11.5 µM],-,0[12.4 µM],0[11.2 µM],0[11.2 µM],-
Cc1ccc(/C=C(\CCC(=O)O)c2nc3ccccc3s2)cc1[N+](=O)[O-],0,0,0,0,0,0
COc1ccc(NC(=O)Cn2c(=O)c3cc(Cl)ccc3n3nncc23)cc1,-,0,0,0.35µM[quencher],0,-
O=C(N/N=C/c1ccc(OCc2ccccc2)cc1)c1ccncc1,0,0,0,0,0,0
Cc1ccc(-c2csc(N3N=C(c4ccccc4)/C(=C\c4ccc(N(C)C)cc4)C3=O)n2)cc1,0,-,0,39.8µM[quencher],?,0
O=C1NN(c2ccccc2)C(=O)/C1=C/c1ccc(Sc2cccc3ccccc23)o1,20µM,0,?,0,0,0
COC(=O)c1ccc2nc(C)cc(Nc3cccc(Cl)c3C)c2c1,-,0,0,0,0,-
COc1cc(CC2COC(c3ccc(O)c(OC)c3)C2COC(C)=O)ccc1O (configuration not stated),25µM,0,25µM,0,0,0
Cc1sc(-n2c(C)cc(/C=C3\SC(=S)NC3=O)c2C)c(C#N)c1C,28µM,0,0,0,0,0
CCOc1ccc(CC(=O)NCc2ccc3c(c2)cc(C)n3C)cc1,0,40µM,0,0,0,0
CCn1ccc2cc(OC)ccc2c1=S,0,0,0,0,0,0
CC(C)[C@H](NC(=O)[C@@H](Cc1c[nH]c2ccccc12)NC(=O)[C@H](Cc1ccc(O)cc1)NC(=O)[C@@H](N)CC(=O)O)C(=O)N[C@H](Cc1c[nH]c2ccccc12)C(=O)N[C@H](Cc1c[nH]c2ccccc12)C(=O)N[C@@H](CCCCN)C(N)=O,20µM,-,0,0,0,-
CCS(=O)(=O)N1CC(=O)N(c2ccc(Cl)cc2)C(C)(C(=O)NC2CCCCCC2)C1 (configuration not stated),-,0,0,17.8µM[quencher],0,-
CC(=O)c1[nH]c(C)c(C(=O)NCc2ccc(Cl)cc2)c1C,-,0,0,1122µM[quencher],0,-
O=C(Nc1ccc2nc(SCC(=O)N3CCOCC3)sc2c1)c1cccc(Br)c1,-,0,0,0,0,-
CN(C)Cc1cc(CN(C)C)c(O)c(CN(C)C)c1,-,-,-,0,0,-
CCOc1ccc(N2CC(c3nc4ccccc4n3CCCOc3ccccc3OC)CC2=O)cc1 (configuration not stated),-,0,0,71µM[quencher],0,-
NCCCC[C@H](NC(=O)[C@@H](Cc1ccccc1)NC(=O)[C@H](Cc1c[nH]c2ccccc12)NC(=O)[C@@H](CCCCN)NC(=O)[C@@H](Cc1c[nH]c2ccccc12)NC(=O)[C@@H](N)Cc1cnc[nH]1)C(N)=O,0,-,0,0,0,-
Cc1nc2cc(NC(=O)N3CCN(c4ccccn4)CC3)ccc2o1,0,0,0,0,0,0
Cc1ccc2ccc(C)[n+](CCCS(=O)(=O)[O-])c2c1,0,0,0,0,0,7.9µM

# Assay outcomes (PubChem)
